Laboratory results: PubChem BioAssay AID504853 (Southern Research Specialized Biocontainment Screening …, 2011)
Measured potencies and affinities stand elsewhere. Calls of active or inactive are those of the source. The rule behind the calls is not given here.

Experiment: HepG2 cell cytotoxicity, dose response, cytotoxicity control, set 3 (AID 504853)
Settings: series mostly up to 50 µM

| Compound | outcome |
| --- | --- |
| Cc1nc(SCC(=O)NC2CCCC2)[nH]c(=O)c1C | inactive |
| CC(C)NC(=O)CSc1nc2ccccc2c(=O)[nH]1 | inactive |
| COC(=O)c1ccc(CNc2c(N3CCCC3)c(=O)c2=O)cc1 | inactive |
| CCSc1nc2ccccc2c(=O)[nH]1 | inactive |
| Cc1cc(=O)[nH]c(SCC(=O)NC2CCCCC2)n1 | inactive |
| CC(C)CCNC(=O)CSc1nc2ccccc2c(=O)[nH]1 | inactive |
| Cc1ccc(NC(=O)CSc2nc3ccccc3c(=O)[nH]2)cc1Cl | inactive |
| O=C(CSc1nc2c(c(=O)[nH]1)CCCC2)NC1CCCCC1 | inactive |
| Cc1nc(SCC(=O)N(C)c2ccccc2)[nH]c(=O)c1C | inactive |
| CNC(=O)CSc1nc2ccccc2c(=O)[nH]1 | inactive |
| CC1CCN(C(=O)CSc2nc3ccccc3c(=O)[nH]2)CC1 | inactive |
| O=c1[nH]c(=S)[nH]c2ccccc12 | inactive |
| CC1CCN(C(=O)C2CCN(c3nnc(-n4cccc4)s3)CC2)CC1 | inactive |
| COC(=O)C(C)Oc1ccc(Cc2ncc(C(F)(F)F)cc2Cl)cc1 (stereo not given) | inactive |
| CCC(Sc1nc2ccccc2c(=O)[nH]1)C(=O)NC1CCCCC1 (stereo not given) | inactive |
| Cc1nc(SCc2ccccc2Cl)[nH]c(=O)c1C | inactive |
| Cc1cccc(/C=C/C(=O)c2ccc([N+](=O)[O-])o2)c1 | inactive |
| Cc1c[nH]c(=S)[nH]c1=O | inactive |
| CCC(Sc1nc2ccccc2c(=O)[nH]1)C(=O)Nc1cccc(OC)c1 (stereo not given) | inactive |
| O=C(CSc1ccccn1)NC1CCCCC1 | inactive |
| CCOC1OC(=O)C(Cl)=C1Nc1ccccc1C (stereo not given) | inactive |
| Cc1[nH]c(=S)[nH]c(=O)c1C | inactive |
| CN(C(=O)CSc1nc2ccccc2c(=O)[nH]1)C1CCCCC1 | inactive |
| CCC(Sc1nc2c(c(=O)[nH]1)CCC2)C(=O)Nc1cccc(OC)c1 (stereo not given) | inactive |
| CC(Sc1nc2ccccc2c(=O)[nH]1)C(=O)NC1CCCCC1 (stereo not given) | inactive |
